Measurements: PubChem BioAssay (Tox21)
Inconclusive results are not listed. Activity calls are given as the source filed them. Unless noted, calls follow the shape of the dose curve; as a rule, active = well fitted curve in the direction sought with a large enough effect in the repeat runs; inconclusive = weak or mixed curves; inactive = no such curve, though single readings can be large; an effect the other way counts as inactive or inconclusive.

How the values were obtained:
[1] = qHTS assay to identify aromatase inhibitors - cell viability counter screen (AID 743084);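 also: cells stimulated with testosterone during compound exposure; nearly all actives have a fitted effect of over 55% in size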
[2] = biological target: Aryl hydrocarbon receptor (Homo sapiens) (UniProt P35869); assay: qHTS assay to identify small molecule that activate the aryl hydrocarbon receptor (AhR) signaling pathway (AID 743085);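 also: HG2L7.5c1 human HepG2 liver cells with stably integrated DRE-driven firefly reporter; series mostly up to about 70 µM; nearly all actives have a fitted effect of over 15% in size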
Method in brief: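 HepG2 cells (HG2L7.5c1) stably carrying a firefly luciferase reporter driven by 20 dioxin responsive elements were exposed to compound for 24 h at 37C after a 5 h settling period; luminescence rise (ONE-Glo) indicated activation.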

[3] = qHTS assay to identify small molecule that activate the aryl hydrocarbon receptor (AhR) signaling pathway - cell viability counter screen (AID 743086);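 also: HepG2 liver cells carrying the AhR DRE luciferase reporter; series mostly up to about 70 µM; nearly all actives have a fitted effect of over 45% in size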
Method in brief: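 HepG2-AhR-luc (HG2L7.5c1) cells, 4000/well, were preincubated 5 h at 37C, exposed to compound in qHTS format for 24 hr at 37C, then given CellTiter-Fluor for 30 min; viability was read as fluorescence in the reporter wells.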

[4] = biological target: Peroxisome proliferator-activated receptor gamma (Homo sapiens) (UniProt P37231); assay: qHTS assay to identify small molecule agonists of the peroxisome proliferator-activated receptor gamma (PPARg) signaling pathway (AID 743094; active = well fitted activation curve with a large enough effect in the signal ratio in the repeat runs, not every such curve was filed as active; the % refers to the signal ratio)
Method in brief: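 Cells from the PPARg UAS-bla HEK293H line are plated and incubated 5 h at 37C. Compounds in DMSO are pinned in and left 17 h at 37C. LiveBLAzer B/G substrate is then added for 1 h at room temperature before fluorescence is measured.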

[5] = biological target: Peroxisome proliferator-activated receptor gamma (Homo sapiens) (UniProt P37231); assay: qHTS assay to identify small molecule antagonists of the peroxisome proliferator-activated receptor gamma (PPARg) signaling pathway (AID 743191; calls by dose curve; also: series mostly up to about 63 µM; nearly all actives have a fitted effect of over 30% in size)
Method in brief: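 GeneBLAzer PPARg UAS-bla HEK293H cells carrying a UAS-driven beta-lactamase reporter were plated at 3000 cells/well, preincubated 5 h at 37C, then given compound for 17 h at 37C; LiveBLAzer B/G FRET substrate was read after 1 h at room temperature.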

[6] = qHTS assay to identify small molecule antagonists of the peroxisome proliferator-activated receptor gamma (PPARg) signaling pathway - cell viability counter screen (AID 743194); also: nearly all actives have a fitted effect of over 55% in size
Method in brief: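 PPARg-UAS-bla HEK293H cells were plated, rested 5 h at 37 C, then treated with compounds plus rosiglitazone (50 nM final) for 17 h at 37 C; viability was then read by CellTiter-Glo luminescence after 30 min at room temperature.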

[7] = qHTS assay for small molecule agonists of the antioxidant response element (ARE) signaling pathway (AID 743202; active = well fitted activation curve with a large enough effect in the signal ratio in the repeat runs, not every such curve was filed as active; the % refers to the signal ratio)
Method in brief: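 Steps: seed ARE-bla HepG2 cells (2,000/well); incubate 5 h at 37 C; add compounds by pin tool; incubate 16 h at 37 C; add FRET substrate; read fluorescence after 2 h at RT.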

[8] = qHTS assay for small molecule agonists of the antioxidant response element (ARE) signaling pathway - cell viability counter screen (AID 743203; calls by dose curve; also: nearly all actives have a fitted effect of over 55% in size)
Method in brief: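 Cytotoxicity was tested in parallel with the ARE reporter screen. ARE-bla HepG2 cells were exposed to compounds for 16 hrs, and viability was taken from CellTiter-Glo luminescence.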

[9] = qHTS assay for small molecule activators of the heat shock response signaling pathway - cell viability counter screen (AID 743209); also: nearly all actives have a fitted effect of over 50% in size
Method in brief: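 Cytotoxicity counter screen run in parallel with the HSE beta-lactamase reporter, using the same wells. HeLa HSE-bla cells received compound for 5 h at 37 C; ATP-based CellTiter-Glo luminescence was measured after 30 min at room temperature.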

[10] = qHTS assay for small molecule activators of the heat shock response signaling pathway (AID 743210; active = well fitted activation curve with a large enough effect in the signal ratio in the repeat runs, with a control signal flat, not every such curve was filed as active; the % refers to the signal ratio;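 also: HeLa cells with beta-lactamase reporter driven by heat shock elements; series mostly up to about 63 µM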)
Method in brief: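 Activation of heat shock element-controlled beta-lactamase expression is measured in HeLa cells by LiveBLAzer FRET fluorescence, with compound exposure lasting 5 h at 37 C and substrate loading 2.5 h at room temperature.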

[11] = qHTS assay to identify small molecule agonists of the peroxisome proliferator-activated receptor delta (PPARd) signaling pathway - cell viability counter screen (AID 743211); also: nearly all actives have a fitted effect of over 55% in size
Method in brief: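 PPARd-bla HEK293H cells (UAS-beta-lactamase reporter) were treated with compounds for 17 h at 37 C. Viability was then read in the same wells by CellTiter-Glo luminescence after 30 min at room temperature.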

[12] = qHTS assay to identify small molecule antagonists of the peroxisome proliferator-activated receptor delta (PPARd) signaling pathway - cell viability counter screen (AID 743213); also: nearly all actives have a fitted effect of over 50% in size
Method in brief: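 PPARd-bla HEK293H cells (3000/well) got compound plus 300 nM L165041 agonist for 17 h at 37 C. Viability in the same wells came from CellTiter-Glo luminescence after 30 min at room temperature.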

[13] = qHTS assay to identify small molecule agonists of the farnesoid-X-receptor (FXR) signaling pathway - cell viability counter screen (AID 743218); also: nearly all actives have a fitted effect of over 45% in size
Method in brief: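 Cells were seeded, left 5 h at 37 C and 5% CO2, then dosed with compound in DMSO for 16 h. After the beta-lactamase FRET read, CellTiter-Glo was added and luminescence measured 30 min later.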

[14] = qHTS assay to identify small molecule antagonists of the farnesoid-X-receptor (FXR) signaling pathway - cell viability counter screen (AID 743221; active = well fitted cell-killing curve with a large enough effect in the repeat runs, not every such curve was filed as active; also: nearly all actives have a fitted effect of over 50% in size)
Method in brief: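 FXR-UAS-bla HEK 293T cells were treated with test compounds plus chenodeoxycholic acid (50 uM final) for 16 h at 37 C. Cell viability in the same wells was then read as CellTiter-Glo luminescence after 30 min at room temperature.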

[15] = biological target: Vitamin D3 receptor (Homo sapiens) (UniProt P11473); assay: qHTS assay to identify small molecule agonists of the vitamin D receptor (VDR) signaling pathway (AID 743222; calls by dose curve)
Method in brief: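 Cells carrying a VDR-driven beta-lactamase reporter are seeded at 2,000 per well and rested 4 h. Compounds in DMSO are added for 16 h at 37C, and FRET substrate fluorescence is measured after 2 h at room temperature.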

[16] = biological target: Vitamin D3 receptor (Homo sapiens) (UniProt P11473); assay: qHTS assay to identify small molecule antagonists of the vitamin D receptor (VDR) signaling pathway (AID 743223; active = well fitted inhibition curve with a large enough effect in the signal ratio in the repeat runs, not every such curve was filed as active; the % refers to the signal ratio)
Method in brief: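 VDR-bla cells were plated, incubated 4 h at 37C, then given compound and 1alpha,25-dihydroxyvitamin D3 (3 nM final). After 16 h at 37C, LiveBLAzer B/G FRET substrate was added for 2 h at room temperature and fluorescence read.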

[17] = biological target: Peroxisome proliferator-activated receptor delta (Homo sapiens) (UniProt Q03181); assay: qHTS assay to identify small molecule agonists of the peroxisome proliferator-activated receptor delta (PPARd) signaling pathway (AID 743212; calls by dose curve)
Method in brief: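 Cells expressing a UAS-driven beta-lactamase reporter (PPARd-bla HEK293H) were given test compounds after a 5 h settle and kept at 37 C. Reporter activity was then measured as FRET fluorescence using LiveBLAzer B/G substrate.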

[18] = biological target: Peroxisome proliferator-activated receptor delta (Homo sapiens) (UniProt Q03181); assay: qHTS assay to identify small molecule antagonists of the peroxisome proliferator-activated receptor delta (PPARd) signaling pathway (AID 743215; active = well fitted inhibition curve with a large enough effect in the signal ratio in the repeat runs, not every such curve was filed as active; the % refers to the signal ratio;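 also: cells stimulated with agonist L165041 at 300 nM final during compound exposure; series mostly up to about 62 µM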)
Method in brief: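 Cells: HEK293H with a UAS-driven beta-lactamase reporter responsive to PPARd. Compounds were co-added with L165041 (300 nM, final) and incubated 17 h at 37 C before a 2 h room-temperature FRET substrate step and fluorescence reading.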

[19] = biological target: Bile acid receptor (Homo sapiens) (UniProt Q96RI1); assay: qHTS assay to identify small molecule antagonists of the farnesoid-X-receptor (FXR) signaling pathway (AID 743217; active = well fitted inhibition curve with a large enough effect in the signal ratio in the repeat runs, not every such curve was filed as active; the % refers to the signal ratio)
Method in brief: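 Cells carrying a UAS-driven beta-lactamase reporter (GeneBLAzer FXR-UAS-bla HEK 293T) were plated and rested 5 h at 37 °C. Compounds in DMSO were added alongside chenodeoxycholic acid agonist at 50 uM final and left 16 h at 37 °C before FRET substrate readout.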

[20] = biological target: Bile acid receptor (Homo sapiens) (UniProt Q96RI1); assay: qHTS assay to identify small molecule agonists of the farnesoid-X-receptor (FXR) signaling pathway (AID 743220; active = well fitted activation curve with a large enough effect in the signal ratio in the repeat runs, not every such curve was filed as active; the % refers to the signal ratio)
Method in brief: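 FXR-UAS-bla HEK 293T cells carrying a UAS-driven beta-lactamase reporter were plated for 5 h at 37C/5% CO2, then exposed to DMSO-dissolved Tox21 10K compounds for 16 h at 37C. A LiveBLAzer B/G FRET substrate was loaded for 2 h at room temperature before fluorescence reading.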

Measured: Potency

Chain of Peroxisome proliferator-activated receptor gamma (Homo sapiens) (P37231 whole entry, looked up): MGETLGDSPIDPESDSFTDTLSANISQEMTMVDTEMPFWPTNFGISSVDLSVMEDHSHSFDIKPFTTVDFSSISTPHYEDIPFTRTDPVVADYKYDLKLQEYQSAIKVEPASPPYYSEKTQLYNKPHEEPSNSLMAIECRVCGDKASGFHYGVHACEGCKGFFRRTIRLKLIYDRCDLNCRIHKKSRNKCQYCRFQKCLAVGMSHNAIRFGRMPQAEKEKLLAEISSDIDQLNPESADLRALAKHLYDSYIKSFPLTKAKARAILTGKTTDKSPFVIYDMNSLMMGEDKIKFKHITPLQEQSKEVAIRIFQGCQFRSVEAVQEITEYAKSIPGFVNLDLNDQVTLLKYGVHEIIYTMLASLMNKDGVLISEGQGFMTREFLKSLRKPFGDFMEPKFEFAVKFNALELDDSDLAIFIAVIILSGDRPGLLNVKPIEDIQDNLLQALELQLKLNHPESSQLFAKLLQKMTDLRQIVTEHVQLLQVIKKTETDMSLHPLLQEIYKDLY
Chain of Vitamin D3 receptor (Homo sapiens) (P11473 whole entry, looked up): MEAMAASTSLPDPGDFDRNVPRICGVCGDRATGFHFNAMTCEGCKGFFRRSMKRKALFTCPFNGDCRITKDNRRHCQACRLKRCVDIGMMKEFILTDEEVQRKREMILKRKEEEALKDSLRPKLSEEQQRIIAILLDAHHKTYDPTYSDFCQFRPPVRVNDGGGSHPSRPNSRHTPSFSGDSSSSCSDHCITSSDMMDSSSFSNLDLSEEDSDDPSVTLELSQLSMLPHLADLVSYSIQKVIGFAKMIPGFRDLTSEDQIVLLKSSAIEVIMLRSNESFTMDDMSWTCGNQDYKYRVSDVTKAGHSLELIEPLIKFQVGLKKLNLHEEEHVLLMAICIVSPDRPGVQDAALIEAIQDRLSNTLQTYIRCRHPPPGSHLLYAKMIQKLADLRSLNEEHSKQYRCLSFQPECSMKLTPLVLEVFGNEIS
Chain of Bile acid receptor (Homo sapiens) (Q96RI1 whole entry, looked up): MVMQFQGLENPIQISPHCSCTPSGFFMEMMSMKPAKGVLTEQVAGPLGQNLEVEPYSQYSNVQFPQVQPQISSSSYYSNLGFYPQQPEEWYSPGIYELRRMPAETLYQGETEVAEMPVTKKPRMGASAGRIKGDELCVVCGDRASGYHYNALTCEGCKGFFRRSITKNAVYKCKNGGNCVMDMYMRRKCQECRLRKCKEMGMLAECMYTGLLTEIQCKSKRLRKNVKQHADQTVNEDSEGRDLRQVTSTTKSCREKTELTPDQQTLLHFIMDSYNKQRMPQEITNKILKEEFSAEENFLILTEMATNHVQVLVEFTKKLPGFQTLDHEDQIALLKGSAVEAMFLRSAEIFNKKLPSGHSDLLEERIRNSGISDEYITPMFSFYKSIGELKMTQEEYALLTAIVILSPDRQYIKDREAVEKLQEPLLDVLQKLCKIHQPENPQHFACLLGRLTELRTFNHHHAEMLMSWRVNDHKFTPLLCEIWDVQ
Chain of Peroxisome proliferator-activated receptor delta (Homo sapiens) (Q03181 whole entry, looked up): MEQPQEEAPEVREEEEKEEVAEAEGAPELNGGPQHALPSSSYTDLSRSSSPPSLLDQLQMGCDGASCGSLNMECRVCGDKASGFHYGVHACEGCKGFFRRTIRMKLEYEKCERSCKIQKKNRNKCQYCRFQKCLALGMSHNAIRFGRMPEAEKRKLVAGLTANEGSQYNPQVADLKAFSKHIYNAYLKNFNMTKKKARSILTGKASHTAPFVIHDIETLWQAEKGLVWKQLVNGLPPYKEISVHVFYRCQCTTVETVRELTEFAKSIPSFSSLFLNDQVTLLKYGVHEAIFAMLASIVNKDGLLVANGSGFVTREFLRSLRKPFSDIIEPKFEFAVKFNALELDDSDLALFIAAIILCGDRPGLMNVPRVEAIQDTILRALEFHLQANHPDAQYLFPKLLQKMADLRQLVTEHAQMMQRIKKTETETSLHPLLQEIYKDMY
Chain of Aryl hydrocarbon receptor (Homo sapiens) (P35869 whole entry, looked up): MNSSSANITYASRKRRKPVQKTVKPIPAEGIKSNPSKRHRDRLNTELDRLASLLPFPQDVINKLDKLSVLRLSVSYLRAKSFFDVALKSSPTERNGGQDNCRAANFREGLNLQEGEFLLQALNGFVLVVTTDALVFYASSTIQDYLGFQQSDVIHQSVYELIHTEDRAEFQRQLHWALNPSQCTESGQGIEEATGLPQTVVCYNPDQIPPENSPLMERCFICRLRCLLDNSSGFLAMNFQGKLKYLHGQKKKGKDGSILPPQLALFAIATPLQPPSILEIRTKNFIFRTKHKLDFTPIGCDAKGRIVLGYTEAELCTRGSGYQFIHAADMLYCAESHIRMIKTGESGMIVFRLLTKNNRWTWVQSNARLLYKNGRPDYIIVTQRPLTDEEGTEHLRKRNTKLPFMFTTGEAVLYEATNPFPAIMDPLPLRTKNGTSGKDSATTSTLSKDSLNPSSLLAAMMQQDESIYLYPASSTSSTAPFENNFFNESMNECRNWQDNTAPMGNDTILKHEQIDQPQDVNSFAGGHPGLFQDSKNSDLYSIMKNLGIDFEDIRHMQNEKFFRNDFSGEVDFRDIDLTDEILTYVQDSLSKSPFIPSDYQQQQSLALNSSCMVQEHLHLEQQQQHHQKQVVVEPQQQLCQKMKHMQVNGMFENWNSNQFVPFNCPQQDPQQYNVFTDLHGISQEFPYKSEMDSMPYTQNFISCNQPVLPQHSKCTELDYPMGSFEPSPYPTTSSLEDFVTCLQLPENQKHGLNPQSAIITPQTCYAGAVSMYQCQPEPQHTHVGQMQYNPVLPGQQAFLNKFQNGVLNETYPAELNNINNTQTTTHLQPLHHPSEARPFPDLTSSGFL

NCCS(=O)(=O)O
not listed: [17] | [18] | [19] | [20]
inactive: all other assays above

CC[C@]12CCCN3CCc4c(n(c5ccccc45)[C@@](O)(C(=O)OC)C1)[C@@H]32
not listed: [17] | [18] | [19] | [20]
inactive: all other assays above

CCCCCC1C(=O)CCC1CC(=O)OC (centres undefined)
not listed: [9] | [10] | [19] | [20]
inactive: all other assays above

CC(C)(C)c1cccc(C(C)(C)C)c1O
not listed: [15] | [16]
inactive: all other assays above

O=C(O)c1ccc(O)cc1
not listed: [7] | [15] | [16]
inactive: all other assays above

CCCCCCC(C)O (centres undefined)
not listed: [19] | [20]
inactive: all other assays above

CNC[C@H](O)c1ccc(O)c(O)c1
not listed: [9] | [13] | [17] | [18] | [19] | [20]
inactive: all other assays above

CN(C)C
not listed: [6] | [16] | [17] | [18] | [19] | [20]
inactive: all other assays above
